Assay outcomes from PubChem.
tim10-1 inh: growth inhibitors of tim10-1 mutant yeast; S. cerevisiae tim10-1 ts strain growth, BacTiter-Glo, 24 h; inhibition, % at 20 µM; hit rate 2.2% among 330,000;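 active means inhibition of at least 40%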;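 further: mutant grown at 25 °C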
tim23-1 inh: tim23-1 yeast growth inhibition; S. cerevisiae tim23-1 growth, BacTiter-Glo luminescence, 24 h; inhibition, % at 20 µM; hit rate 1.3% among 330,000; AID 463212;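 active means growth inhibition of the mutant yeast at or above 50%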;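 further: temperature-sensitive mutant grown at 25 °C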
SKKanGAS inh: inhibitors of SKKanGAS S. pyogenes growth in kanamycin (SK-promoter or general growth effect). BacTiter-Glo, 6 h. inhibition, % at 7.5 µM. hit rate 1.3% among 300,000. AID 1662;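 active means mean replicate score, as percent of positive control median, at least 50; inconclusive means mean below 50 but one replicate at or above 50; inactive means mean and every replicate below 50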;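 further: strain carries kanamycin resistance gene driven by streptokinase promoter and grows in 40 µg/ml kanamycin; loss of luminescence reflects streptokinase promoter inhibition or plain growth inhibition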
PfHsp90 set2: growth inhibition of yeast expressing Plasmodium Hsp90 | S. cerevisiae expressing PfHsp90, BacTiter-Glo ATP, 48 h; yeast lacking PDR1 and PDR3 efflux regulators | inhibition, % at 9.4 µM | hit rate 0.32% among 310,000;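 active means every replicate shows inhibition above about 80%, whatever the replicate mean, limit read from the data; inconclusive means mean inhibition reaches the set limit but some replicate falls short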
TIM10 inh: TIM10 yeast growth inhibition; AID 463195; hit rate 1.4% among 330,000; inhibition, % at 10 µM; S. cerevisiae TIM10 strain growth, BacTiter-Glo luminescence, 24 h;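 active means inhibition of 40% or more at the single tested concentration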;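 further: wild-type TIM10 isogenic control strain grown at permissive 25 °C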
tim10-1 confirm: tim10-1 yeast growth inhibition, confirmed | hit rate 56% among 7,400 | AID 463213 | shares compounds with tim10-1 inh | S. cerevisiae tim10-1 ts strain growth, BacTiter-Glo, 24 h | inhibition, % at 20 µM;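 active means inhibition of yeast growth at or above a set limit in either of two repeat tests at 20 µM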;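 further: tim10-1 mutant grown at permissive 25 °C to find synthetic lethal compounds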
TIM10 conf: confirmation of TIM10 yeast growth inhibitors. shares compounds with TIM10 inh. S. cerevisiae tim10 strain growth, BacTiter-Glo luminescence, 24 h. inhibition, % at 10 µM. hit rate 63% among 4,600. AID 463215;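 active means inhibition of yeast growth at or above a set limit in either of two replicates at 10 µM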; further: this counterscreen used the strain with wild-type TIM10
tim23-1 conf: tim23-1 yeast growth inhibition, confirmed | shares compounds with tim23-1 inh | S. cerevisiae tim23-1 growth, BacTiter-Glo luminescence, 24 h | inhibition, % at 20 µM | hit rate 83% among 4,400 | AID 463218;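 active means inhibition above about 39% in either of two replicate wells at 20 µM, limit read from the data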;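 further: temperature-sensitive tim23-1 mutant grown at 25 °C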
Large screens that a line does not name were inactive (follow-up assays come after a bar, where shown). Shown are actives, neighbours in structure and some others; about 4.4% of the full set was active somewhere.

COc1ccc(CCN2CC(C(=O)NCCc3ccccc3C)CCC2=O)cc1 (stereo not drawn)	none
CCOC(=O)N1CCN(c2ccc(S(=O)(=O)N3CCC(C)CC3)cc2[N+](=O)[O-])CC1	none (no result: SKKanGAS inh)
COCCNC(=O)/C(C#N)=C/c1c(F)cccc1Cl	tim10-1 inh 63.3, tim23-1 inh 81.8, TIM10 inh 65.7 | tim10-1 confirm 55.5 | TIM10 conf 63.0 | tim23-1 conf 76.8
N/C(=N\OC(=O)c1ccccc1Cl)c1ccccc1	tim10-1 inh 52, tim23-1 inh 57, TIM10 inh 47 | tim10-1 confirm 55 | TIM10 conf 43 | tim23-1 conf 52
O=C(Nc1cccc2ccccc12)c1ccc([N+](=O)[O-])o1	tim10-1 inh 79.6, tim23-1 inh 78.1, SKKanGAS inh 52.5, TIM10 inh 68.3 | tim10-1 confirm 75.4 | TIM10 conf 73.7 | tim23-1 conf 75.1
CCCC(=O)c1ccc(N2CCN(C(=O)c3ccccc3Br)CC2)c(F)c1	tim10-1 inh 46, tim23-1 inh 52 | tim10-1 confirm 38 | tim23-1 conf 47
Clc1ccc(-c2cc3ccccc3nc2N2CCOCC2)cc1	none
NC(=O)c1cc([N+](=O)[O-])ccc1N1CCN(Cc2ccccc2)CC1	none
N#Cc1ccccc1S(=O)(=O)N1CCN(C(=O)C2CC(=O)N(c3ccc4c(c3)OCCO4)C2)CC1 (stereo not drawn)	none (no result: SKKanGAS inh)
N#Cc1ccccc1S(=O)(=O)N1CCN(C(=O)CCNS(=O)(=O)c2ccc(Cl)cc2)CC1	none (no result: tim10-1 inh, tim23-1 inh, SKKanGAS inh, TIM10 inh)
CC(C)Cc1nnc(NC(=O)CCc2c[nH]c3ccccc23)s1	none
COc1cccc(/C=C/C(=O)OCC(=O)c2c[nH]c3ccccc23)c1	none (no result: SKKanGAS inh)
COc1ccc2cc(C(=O)N/N=C/c3sc4ccccc4c3O)ccc2c1	none
CCC(C)NS(=O)(=O)c1cc2c3c(c1)CCN3C(=O)CC2 (stereo not drawn)	none
N#Cc1nc(-c2cccs2)oc1NCCN1CCOCC1	none (no result: PfHsp90 set2)
COc1ccc(S(=O)(=O)N2CCN(C(=O)c3cc4c(s3)CCCC4)CC2)cc1	tim10-1 inh 53.6, tim23-1 inh 50.0 (no result: SKKanGAS inh) | tim10-1 confirm 38.8 | tim23-1 conf 56.6
O=C(NC(=S)Nc1ccc2c(c1)OCCO2)c1cccc(Br)c1	tim10-1 inh 45, tim23-1 inh 51, TIM10 inh 45 | tim10-1 confirm inactive | TIM10 conf inactive | tim23-1 conf 42
COc1cccc(OCC(O)CN2CCN(C)CC2)c1 (stereo not drawn)	none
COCCNC(=O)/C(C#N)=C/c1ccc(SC)cc1	none
CCN(CC)CCN(C(=O)CCS(=O)(=O)c1ccccc1)c1nc2cc(C)cc(C)c2s1	tim10-1 inh 50.9, tim23-1 inh 54.8, SKKanGAS inh inconclusive, TIM10 inh 44.1 | tim10-1 confirm inactive | TIM10 conf 29.6 | tim23-1 conf 39.0
Cc1ccc(N=C2NC(=O)/C(=C\c3ccsc3)S2)c(C)c1	tim10-1 inh 52, tim23-1 inh 58, TIM10 inh 47 | tim10-1 confirm inactive | TIM10 conf inactive | tim23-1 conf 66
CC(C)(C)Nc1c([N+](=O)[O-])c(=O)sc2ccccc12	tim10-1 inh 54.6, tim23-1 inh 71.3, TIM10 inh 59.6 | tim10-1 confirm 52.8 | TIM10 conf 48.6 | tim23-1 conf 68.6
N/C(Cc1ccc([N+](=O)[O-])cc1)=N\OC(=O)c1ccc(Br)o1	tim10-1 inh 85, tim23-1 inh 60, TIM10 inh 64 | tim10-1 confirm 81 | TIM10 conf inactive | tim23-1 conf 44
CCNC(=S)NNC(=O)c1cc(-c2ccc(OCC)cc2)nc2ccccc12	tim10-1 inh 86.1, tim23-1 inh 77.6 (no result: PfHsp90 set2) | tim10-1 confirm 65.8 | tim23-1 conf 86.2
CCN(CC)S(=O)(=O)c1ccc(/C=C/C(=O)OCC(=O)NCc2ccco2)cc1	none (no result: SKKanGAS inh)
COCc1cc(=O)n2[nH]c(C(C)(C)C)cc2n1	none
COc1ccc(-c2ccc3c(c2)S(=O)(=O)c2cccc(C(=O)N4CCN(c5c(Cl)cncc5Cl)CC4)c2C3=O)cc1OC	none (no result: SKKanGAS inh)
Cc1ccc(/C(N)=N/OC(=O)c2cccc(F)c2)cc1	tim10-1 inh 64, tim23-1 inh 70, TIM10 inh 76 | tim10-1 confirm 48 | TIM10 conf 79 | tim23-1 conf 40
Cc1cccc(NC(=O)c2ccc([N+](=O)[O-])o2)c1C	tim10-1 inh 62.2, tim23-1 inh 50.1, TIM10 inh 55.7 | tim10-1 confirm 60.8 | TIM10 conf 41.7 | tim23-1 conf 39.4
CCNC(=O)c1ccc2c(c1)C1C3CCC(C3)C1C(c1ccccc1)N2 (stereo not drawn)	tim10-1 inh 59.5, tim23-1 inh 62.6, TIM10 inh 41.0 | tim10-1 confirm 55.4 | TIM10 conf 42.9 | tim23-1 conf 65.0
O=C(Nc1csc([N+](=O)[O-])c1)Nc1ccccc1Cl	tim10-1 inh 50.5, tim23-1 inh 65.6, TIM10 inh 54.0 | tim10-1 confirm 49.1 | TIM10 conf 67.2 | tim23-1 conf 56.5
CC1CCC(=C(C#N)C(=O)Nc2cccc(Cl)c2)CC1 (stereo not drawn)	tim10-1 inh 45.2, tim23-1 inh 59.8 | tim10-1 confirm 42.1 | tim23-1 conf 51.3
CC1CCc2nc3ccc(S(=O)(=O)N4CCC(C(=O)NC(C)c5ccccc5)CC4)cc3c(C(=O)O)c2C1 (stereo not drawn)	none
c1ccc2c(c1)nc(CN1CCOCC1)n1c3ccccc3nc21	none
Cc1ccc(C(=O)O/N=C(\N)Cc2cccs2)cc1[N+](=O)[O-]	tim10-1 inh 43, tim23-1 inh 88, TIM10 inh 83 | tim10-1 confirm 67 | TIM10 conf 85 | tim23-1 conf 83
O=C(NC(=S)NC1C2CC3CC(C2)CC1C3)c1ccccc1 (stereo not drawn)	tim10-1 inh 48, tim23-1 inh 54, SKKanGAS inh inconclusive, TIM10 inh 41 | tim10-1 confirm 39 | TIM10 conf inactive | tim23-1 conf 67
COc1ccc2nc(-c3ccccc3)nc(SC)c2c1	none (no result: tim10-1 inh, tim23-1 inh, SKKanGAS inh, TIM10 inh)
N/C(=N\OC(=O)c1ccc(Cl)cc1Cl)c1cccnc1	tim10-1 inh 58, tim23-1 inh 52, TIM10 inh 51 (no result: PfHsp90 set2) | tim10-1 confirm 55 | TIM10 conf 36 | tim23-1 conf 42
COc1ccccc1NC(=O)c1ccc([N+](=O)[O-])o1	tim10-1 inh 66.3, tim23-1 inh 78.6, TIM10 inh 47.2 (no result: PfHsp90 set2) | tim10-1 confirm 56.2 | TIM10 conf 45.8 | tim23-1 conf 72.3
CCc1c(C)sc(NC(=O)c2cc(C(C)C)on2)c1C#N	none
CCNC(=S)NNC(=O)c1cc(-c2cccc(OC)c2)nc2ccccc12	tim10-1 inh 56.0, tim23-1 inh 56.2 | tim10-1 confirm 50.3 | tim23-1 conf 53.7
CC(C)(C)NC(=O)C(c1ccc(Cl)cc1)N(Cc1ccco1)C(=O)CCl (stereo not drawn)	tim10-1 inh 53, tim23-1 inh 51 | tim10-1 confirm 38 | tim23-1 conf 48
